Values without a mark were called inactive. Results filed as inconclusive are left out. Where a call stands in place of a potency, no number is given. Active and inactive are the calls of the source. Calls come from the whole dose curve; as a rule, active = well fitted curve in the direction sought with a large enough effect; inconclusive = small, poorly fitted or top-dose-only effect, or another doubt; inactive = no such curve, though single readings can be large; an effect the other way counts as inactive or inconclusive.
Assays:
[1] = target: Glutathione peroxidase 1 (Homo sapiens) (UniProt P07203); experiment: Primary qHTS Assay for Inhibitors of Recombinant Selenoprotein Glutathione Peroxidase 1 (GPX1) (AID 1845191); note: nearly all actives have a fitted effect of over 65% in size; note: potency is the fitted concentration of half-maximal effect
Glutathione peroxidase 1 (Homo sapiens), sequence (P07203 whole entry, looked up): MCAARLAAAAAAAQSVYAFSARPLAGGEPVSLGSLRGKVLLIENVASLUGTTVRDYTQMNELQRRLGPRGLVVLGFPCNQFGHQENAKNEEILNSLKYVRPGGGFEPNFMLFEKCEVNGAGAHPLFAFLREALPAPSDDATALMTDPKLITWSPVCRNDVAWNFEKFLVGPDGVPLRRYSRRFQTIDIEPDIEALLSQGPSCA
How it was run: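 GR-coupled readout: NADPH consumption tracked by fluorescence, ex 340/em 450 nm, at t=0 and after 15 min at RT. Final mix 10 nM GPX1, 1 mM GSH, 0.5 mM CHP, 0.5 mM NADPH, 100 nM GR, 0.01% BSA, following 30 min enzyme–compound preincubation.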

[2] = target: Phospholipid hydroperoxide glutathione peroxidase GPX4 (Homo sapiens) (UniProt P36969); experiment: Primary qHTS Assay for Inhibitors of Recombinant Selenoprotein Glutathione Peroxidase 4 (GPX4) (AID 1845192); note: nearly all actives have a fitted effect of over 65% in size
Phospholipid hydroperoxide glutathione peroxidase GPX4 (Homo sapiens), sequence (P36969 whole entry, looked up): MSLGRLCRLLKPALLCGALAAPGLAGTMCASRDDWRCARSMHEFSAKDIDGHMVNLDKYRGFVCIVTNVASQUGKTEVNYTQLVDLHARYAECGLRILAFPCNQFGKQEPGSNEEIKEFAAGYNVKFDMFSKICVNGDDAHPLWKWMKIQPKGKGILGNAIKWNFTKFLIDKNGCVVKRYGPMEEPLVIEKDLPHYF
How it was run: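 Steps: GPX4 plus compound, 30 min RT; add GR/GSH/NADPH master mix; start with cumene hydroperoxide; read 340/450 nm fluorescence at 0 and 15 min. Finals were 200 nM GPX4, 1 mM GSH, 0.5 mM CHP, 0.5 mM NADPH, 100 nM GR.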

[3] = target: Luciferin 4-monooxygenase (Photinus pyralis) (UniProt P08659); experiment: Primary firefly luciferase (FLuc) qHTS assay for identification of artifact compounds. (AID 1845220); note: nearly all actives have a fitted effect of over 60% in size
How it was run: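 D-luciferin and ATP (10 uM each, final) in Tris acetate buffer pH 7.6 were incubated with compounds for 15 min at room temperature. The reaction was started with 10 nM Photinus pyralis luciferase and luminescence read after 5 min. Percent inhibition was fitted to a 4-parameter Hill equation.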

[4] = Primary fluorescence-based thiol-reactive (MSTI) qHTS assay for identification of artifact compounds. (AID 1845221);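 note: series mostly up to about 54 µM; thiol-reactive compounds lower the probe fluorescence signal; nearly all actives have a fitted effect of over 65% in size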
How it was run: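 qHTS titration of compound; 4 uM MSTI, PBS pH 7.4, 2% DMSO; 1 h RT, dark; fluorescence 525/598 nm; normalized to Acetyl-MSTI and MSTI; 4-parameter Hill fit.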

[5] = tested on: Nanoluciferase (engineered Oplophorus gracilirostris luciferase); experiment: Primary Nanoluciferase (NLuc) qHTS assay for identification of artifact compounds. (AID 1845222); note: series mostly up to about 54 µM
How it was run: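 Diluted conditioned medium from NLuc-expressing S16 cells treated with compounds for 15 min at room temperature, then Nano-Glo substrate added; luminescence read after 5 min. Percent inhibition versus no-enzyme and DMSO controls fitted to 4-parameter Hill equation.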

[6] = Primary redox qHTS assay for identification of artifact compounds. (AID 1845223)
How it was run: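 Redox-cycling detection via DTT (250 uM final) oxidation coupled to Amplex Red (25 uM)/HRP (250 mU/mL) in HBSS. 15 min preincubation plus 30 min after DTT, room temperature. Ex/Em 525/598 nm; 4-parameter Hill fit against DMSO and 10 uM DA3003.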

Row | SMILES | Potency [1] | Potency [2] | Potency [3] | Potency [4] | Potency [5] | Potency [6] | activity, negative = inhibition [1] | outcome [2] | outcome [3] | activity change, negative = thiol reactive [4] | activity, negative = inhibition [5] | redox activity (% of DA3003) [6]
1 | COc1ccccc1N1CCN(CC[C@@](C)(C(=O)C2CCCCC2)c2ccccc2)CC1 | inactive | inactive | inactive | inactive | inactive | inactive |  |  |  |  |  | 
2 | CC(C)c1cc(-c2ccc(F)c3ccccc23)nc(N)n1 | inactive | inactive | inactive | inactive | inactive | inactive |  |  |  |  |  | 
3 | O=C(Nc1ccnc(NC(=O)C2CC2)c1)c1c(Cl)cccc1Cl | inactive | inactive | inactive | inactive | inactive | inactive |  |  |  |  |  | 
4 | O=C(N[C@H]1CCN(C(=O)c2cc(C(F)(F)F)cc(C(F)(F)F)c2)[C@H](Cc2ccc(Cl)cc2)C1)c1ccnc2ccccc12 | inactive | inactive | inactive | inactive | inactive | inactive |  |  |  |  |  | 
5 | COC(=O)N1CCC(n2ncc3c(N4CCOCC4)nc(-c4ccc(NC(=O)NC5CC5)cc4)nc32)CC1 | inactive | inactive | inactive | inactive | inactive | inactive |  |  |  |  |  | 
6 | O=C1Nc2nc(-c3c(O)cccc3OCC3CC3)cc([C@@H]3CCCNC3)c2CO1 | inactive | inactive | inactive | inactive | inactive | inactive |  |  |  |  |  | 
7 | O[C@@](Cc1ncc(CC2(C(F)(F)F)CC2)[nH]1)(c1ccc(-n2cccn2)cc1)C(F)(F)F | inactive | inactive | inactive | inactive | inactive | inactive |  |  |  |  |  | 
8 | CC#CC(=O)Nc1ccc2ncnc(Nc3cccc(Br)c3)c2c1 | inactive | inactive | inactive | inactive | inactive | inactive |  |  |  |  |  | 
9 | CCCCCCCCn1cc(CN(CC)CC)c2cc(-c3cnc(N)nc3)ccc21 | inactive | inactive | inactive | inactive | inactive | inactive |  |  |  |  |  | 
10 | C[C@@H]1CC[C@]2(C(=O)O)CC[C@]3(C)C(=CCC4[C@@]5(C)CC[C@H](O)[C@](C)(C(=O)O)C5CC[C@]43C)C2[C@]1(C)O (stereo partly drawn) | inactive | inactive | inactive | inactive | inactive | inactive |  |  |  |  |  | 
11 | CCn1c(=O)n([C@H]2CCCN(c3nccc(-c4cc5ccccc5o4)n3)C2)c2ccccc21 | inactive | inactive | inactive | inactive | inactive | inactive |  |  |  |  |  | 
12 | CCCCNc1ncc2c(-c3ccc(S(=O)(=O)N4CCOCC4)cc3)nn(C3CCC(O)CC3)c2n1 (stereo not drawn) | inactive | inactive | inactive | inactive | inactive | inactive |  |  |  |  |  | 
13 | CC(O)(C(=O)O)C1CCC2(C)C1CCC1(C)C2CCC2C3(C)CCC(O)C(C)(COC4OC(CO)C(O)C(O)C4O)C3CCC21C (stereo not drawn) | inactive | inactive | inactive | inactive | inactive | inactive |  |  |  |  |  | 
14 | C=CC(C)(O)CC/C=C(\C)C(=O)OC1C(O)C(CO)OC(OC(=O)C23CCC(C)(C)CC2C2=CCC4C5(C)CCC(OC6OC(COC7OCC(OC(C)=O)C(O)C7OC7OC(COC(C)=O)C(O)C(O)C7OC(C)=O)C(O)C(O)C6OC6OCC(O)C(O)C6O)C(C)(C)C5CCC4(C)C2(C)C(O)C3O)C1OC1OCC(OC2OCC(O)C(OC3OCC(O)C(O)C3O)C2O)C(O)C1O (stereo not drawn) |  |  |  |  |  |  | -15.5% [at 9.52 µM] | inactive [at 9.73 µM] | inactive [at 6.45 µM] | 140% [at 6.41 µM] | 0% [at 6.45 µM] | 4.4% [at 6.41 µM]
15 | Cc1ccc(F)cc1S(=O)(=O)N[C@@H]1CCN(Cc2ccc(OC(C)C)cc2)C1 | inactive | inactive | inactive | inactive | inactive | inactive |  |  |  |  |  | 
16 | O=C(Cc1c(F)cccc1F)Nc1cc(OCc2ccc(Cl)cc2)ccn1 | inactive | inactive | inactive | inactive | inactive | inactive |  |  |  |  |  | 
17 | COc1ccc(C2=NC(c3ccc(Cl)cc3)C(c3ccc(Cl)cc3)N2C(=O)N2CCNC(=O)C2)c(OC(C)C)c1 (stereo not drawn) | inactive | inactive | inactive | inactive | inactive | inactive |  |  |  |  |  | 
18 | Cc1csc(N(C(=O)CSc2ccc(-c3ccccc3)nn2)C2CC2)n1 | 20.2 µM (active) | inactive | inactive | inactive | inactive | inactive |  |  |  |  |  | 
19 | N#Cc1ccc(O[C@@H]2c3ccccc3C[C@H]2N2CCC[C@@H](N)C2)c(Cl)c1 | inactive | inactive | inactive | inactive | inactive | inactive |  |  |  |  |  | 
20 | C[C@H]1CC[C@@]2(OC1)O[C@H]1CC3C4CC[C@H]5C[C@@H](O)CC[C@]5(C)C4=CC(=O)[C@]3(C)[C@H]1[C@@H]2C (stereo partly drawn) | inactive | inactive | inactive | inactive | inactive | inactive |  |  |  |  |  | 
21 | CC(C)c1ccc(NC(=O)Cn2cnc3c2c(=O)n(C)c(=O)n3C)cc1 | inactive | inactive | inactive | inactive | inactive | inactive |  |  |  |  |  | 
22 | C=C(C)C(=O)OC1CC(CO)CCC/C(CO)=C/C2OC(=O)C(=C)C21 (stereo not drawn) | inactive | inactive | inactive | inactive | inactive | inactive |  |  |  |  |  | 
23 | Cc1ccccc1CN1CCn2c1nc1c(c2=O)CN(Cc2ccccc2)CC1 | inactive | inactive | inactive | inactive | inactive | inactive |  |  |  |  |  | 
